# Assay results published in paper PMC12864922, “TDP-43 directly inhibits mRNA accumulation in neurites through modulation of mRNA stability”.
# In all, about 9,900 sequences were measured (“r (bound/input frequency ratio)”: median about 0.7, highest 2% from about 6.5 on). Many of the other results were omitted from the sample, so the highest values are more common in it than they were.
# B1: ENSMUSG00000031028.199|Tub (ssRNA)
# RNA: GGGAGUUCUACAGUCCGACGAUCGCUUCGAUAUCCGCAUGCUAACCUGCUAGGGUCUAUUCUGCAUGUCCUUUCUCUUCCCAGUUCCAGAGAUGAAACCCCUCCGAGUUAAUGUAUAAGGUUGGAAACCUUUCAGUAGGGAAUCAGGCAGUUCCCUGUUGAAAGUUGUCUGAGUUUUUGCACACCAUUCUGAUCUGAUGUGGCCUGUGCCUGGCUCCUCUAUGAGGACUUCGAGCUGUGCACAGACCUUAGCAGGACCACUGCACACUUUGUGUCUGUGUGACAGGCAGCCCAAGGGUUCUGGCUCUUGCGGUCGCACUAGUGUGGAAUUCUCGGGUGUCAAGG
# B2: ENSMUSG00000090935.60|Synj2bp (ssRNA)
# RNA: GGGAGUUCUACAGUCCGACGAUCGCUUCGAUAUCCGCAUGCUAAUUACCUGCACCUGGAUAUGGGACAGUAGGCUUUUACACUGUUCUUGUGAAUAGGUUUGUAAGCUUCAAAGUCUGCUUUACUUUAUCUUCUGUUAUGAUUGCCUUUGUCAGCAUAGGCAGGAGUCCUUUAGGAUUUCUGCCUAUCAGUAAAAGAAGUAUGUAACCCAAGUUCUACCUUCAGUGGAUUAAAGUUUCAUUAAGUGAAAAUGGAAAGAAAGUAGAAUUACUUGGUAAGAGGCCAAAUGAGGAUACAGAGGCUGCUCUUGCGGUCGCACUAGUGUGGAAUUCUCGGGUGUCAAGG
# B3: ENSMUSG00000042529.476|Kcnj12 (ssRNA)
# RNA: GGGAGUUCUACAGUCCGACGAUCGCUUCGAUAUCCGCAUGCUAAGAUGUAGGCAACAAGACUAGACCACAUUAAAUGCAUUUUGAUCUCUUUGAAUGCUACUGUGUUGAGAUGUGCGUCUCACUGGCCUCUGCCUGCCUCUCCCGCCUGCGGAGCACUUACACUUCCUGGGGCCCCUGCAGCUGGACCAUGUACAGGGCUCCCUGGGGCUUGUCCUCAGGGGCAGAGAAGGACAUGGUGGCAGCAGCACUGAGAACAGGAGCAUGGCCUCUCUCAGACCCCAGGGCAGUCAUUCAGUCUUUUCCUCUUGCGGUCGCACUAGUGUGGAAUUCUCGGGUGUCAAGG
# B4: ENSMUSG00000058297.104|Spock2 (ssRNA)
# RNA: GGGAGUUCUACAGUCCGACGAUCGCUUCGAUAUCCGCAUGCUAACCACGGUCUUGUGGUGAUGAGGCAGGACCUGUACACACAGCAAGGCUUACUAUCCGUCUCCUGACAUCCGAAGAGCUCGUCGCAGGUGUGUCUAAUGGCCCUUGGGCUGCACGUGGUUAAGCAUAGCUGUCUCUGUGGCCCAACACAAAGAGGUAAACUUACUUAAAACACAGGGGUUUUGUUGCUGUUUGUUUUUUGUUAGUUUGUUUGUUGAUAAUUGGAUUGAGGAGUUAAUCCUCUGUCACAAUGUCAAAAGCAUCUCUUGCGGUCGCACUAGUGUGGAAUUCUCGGGUGUCAAGG
# B5: ENSMUSG00000043670.53|Diras1|229:234 (ssRNA)
# RNA: GGGAGUUCUACAGUCCGACGAUCGCUUCGAUAUCCGCAUGCUACCUACAGUAAGGUUGGGCUCCAUCCCUGCCUCUUCACACCUCCAUAGCUUCAUCCUUUGCAGACCUCUCCCUCUAUAUCUCUUUGCUCCCCCACCCCCAUUCUAUCUGCACCCCACAACCACACACUGGAGGUUUGAUCCCUGUGGAUCUGAAAACAGGGACCUGGCUAAGGAACUGCUCAUCCCAGUCAGGCCCAGAGAGGUUACCUUGCCUCUCCAUCUCUGUCCCACACACCCCAGCCAUGCCCACUGUCCCUGUCCCUCUUGCGGUCGCACUAGUGUGGAAUUCUCGGGUGUCAAGG
# B6: ENSMUSG00000029636.33|Wasf3|33:37;79:83 (ssRNA)
# RNA: GGGAGUUCUACAGUCCGACGAUCGCUUCGAUAUCCGCAUGCUAUCCCUGUAGCUUUAGUCCCUUUUGUAUUAACACACACAUUUGCUUCUGCACAUCCUUCUGGAUUUGUUGAGUAUUUACACACAAAUACUUAAGUGCCACAGAACACAGCACACCGUGCUGCACACCAGGAAACUCGCAGUAUUAGUGCAUCACCCUGGAACAGCAUCUUGCUUCCCUCUCAGCCGUGAGAGUCCCCUCUCCUGUCCAUCCUGAUUUGGUGGGCUUGCCACGUAUCUGCGCAGCUGCCCCACGUCAGCUCUCUCUUGCGGUCGCACUAGUGUGGAAUUCUCGGGUGUCAAGG
# B7: ENSMUSG00000004113.19|Cacna1b|119:123 (ssRNA)
# RNA: GGGAGUUCUACAGUCCGACGAUCGCUUCGAUAUCCGCAUGCUAACCCUUACCUAGGGCAGCGUCUGGACAGUGAGGCCUCCGCCCACACCCUGCCUGAGGAUACACUCACCUUUGAAGAGGCAGUGGCCACCAACUCUGGCCGCUCCUCCAGGACUUCCUAACACACCUCCCUCACUUCCCAAUCCCACCCUCUCCGCCGUGUACCCAAUGGCUAUCACUGCACUUUGGGACUCAGCACUGGCGUCCGGGCGCGGCACAGCUACCACCACCCCGAUCAGGACCACUGGUGCUAGCUGCACCACCUCUUGCGGUCGCACUAGUGUGGAAUUCUCGGGUGUCAAGG
# B8: ENSMUSG00000028439.147|Fam219a (ssRNA)
# RNA: GGGAGUUCUACAGUCCGACGAUCGCUUCGAUAUCCGCAUGCUAGGUUCCAGGCUGGAAGCAAGAGAUAAGGCUGGCCUCCUGUGCCCCAUUGCCAUUUCACCCUAGCUCAAAGUCCAGGAGCCAGGCUUCCAGAAAGGCUCUUCAAGAGCAAGCUUAAGGAAAUACAGUGAGCCAAGUGGCUGUAUGAUAUGGUAUGGUAUGGUAUGGUAUGGUAUGGUAUGGUAUGCACAUGUGUGUGCAUGUGUGUGUGCCUGUGUGUGUGCGUGUGCGUGUGUGUAUGUGUGUGCGUGUGUGUGUGUGUGCUCUUGCGGUCGCACUAGUGUGGAAUUCUCGGGUGUCAAGG
# B9: ENSMUSG00000028439.138|Fam219a (ssRNA)
# RNA: GGGAGUUCUACAGUCCGACGAUCGCUUCGAUAUCCGCAUGCUAUGUCUCUCUGCCUCAUCCCCACACCGCCCUGCCACCCCCAGUCUUCUGUCUAUUGGUUCCAGGCUGGAAGCAAGAGAUAAGGCUGGCCUCCUGUGCCCCAUUGCCAUUUCACCCUAGCUCAAAGUCCAGGAGCCAGGCUUCCAGAAAGGCUCUUCAAGAGCAAGCUUAAGGAAAUACAGUGAGCCAAGUGGCUGUAUGAUAUGGUAUGGUAUGGUAUGGUAUGGUAUGGUAUGGUAUGCACAUGUGUGUGCAUGUGUGUGCUCUUGCGGUCGCACUAGUGUGGAAUUCUCGGGUGUCAAGG
# B10: ENSMUSG00000028439.141|Fam219a (ssRNA)
# RNA: GGGAGUUCUACAGUCCGACGAUCGCUUCGAUAUCCGCAUGCUACCACACCGCCCUGCCACCCCCAGUCUUCUGUCUAUUGGUUCCAGGCUGGAAGCAAGAGAUAAGGCUGGCCUCCUGUGCCCCAUUGCCAUUUCACCCUAGCUCAAAGUCCAGGAGCCAGGCUUCCAGAAAGGCUCUUCAAGAGCAAGCUUAAGGAAAUACAGUGAGCCAAGUGGCUGUAUGAUAUGGUAUGGUAUGGUAUGGUAUGGUAUGGUAUGGUAUGCACAUGUGUGUGCAUGUGUGUGUGCCUGUGUGUGUGCGUGCUCUUGCGGUCGCACUAGUGUGGAAUUCUCGGGUGUCAAGG
# B11: ENSMUSG00000028439.137|Fam219a (ssRNA)
# RNA: GGGAGUUCUACAGUCCGACGAUCGCUUCGAUAUCCGCAUGCUAUGCAUCUGUCUCUCUGCCUCAUCCCCACACCGCCCUGCCACCCCCAGUCUUCUGUCUAUUGGUUCCAGGCUGGAAGCAAGAGAUAAGGCUGGCCUCCUGUGCCCCAUUGCCAUUUCACCCUAGCUCAAAGUCCAGGAGCCAGGCUUCCAGAAAGGCUCUUCAAGAGCAAGCUUAAGGAAAUACAGUGAGCCAAGUGGCUGUAUGAUAUGGUAUGGUAUGGUAUGGUAUGGUAUGGUAUGGUAUGCACAUGUGUGUGCAUGCUCUUGCGGUCGCACUAGUGUGGAAUUCUCGGGUGUCAAGG
# B12: ENSMUSG00000028439.148|Fam219a (ssRNA)
# RNA: GGGAGUUCUACAGUCCGACGAUCGCUUCGAUAUCCGCAUGCUAAGGCUGGAAGCAAGAGAUAAGGCUGGCCUCCUGUGCCCCAUUGCCAUUUCACCCUAGCUCAAAGUCCAGGAGCCAGGCUUCCAGAAAGGCUCUUCAAGAGCAAGCUUAAGGAAAUACAGUGAGCCAAGUGGCUGUAUGAUAUGGUAUGGUAUGGUAUGGUAUGGUAUGGUAUGGUAUGCACAUGUGUGUGCAUGUGUGUGUGCCUGUGUGUGUGCGUGUGCGUGUGUGUAUGUGUGUGCGUGUGUGUGUGUGUGUGUUGUCUCUUGCGGUCGCACUAGUGUGGAAUUCUCGGGUGUCAAGG
# B13: ENSMUSG00000028439.140|Fam219a (ssRNA)
# RNA: GGGAGUUCUACAGUCCGACGAUCGCUUCGAUAUCCGCAUGCUAUCAUCCCCACACCGCCCUGCCACCCCCAGUCUUCUGUCUAUUGGUUCCAGGCUGGAAGCAAGAGAUAAGGCUGGCCUCCUGUGCCCCAUUGCCAUUUCACCCUAGCUCAAAGUCCAGGAGCCAGGCUUCCAGAAAGGCUCUUCAAGAGCAAGCUUAAGGAAAUACAGUGAGCCAAGUGGCUGUAUGAUAUGGUAUGGUAUGGUAUGGUAUGGUAUGGUAUGGUAUGCACAUGUGUGUGCAUGUGUGUGUGCCUGUGUGUGCUCUUGCGGUCGCACUAGUGUGGAAUUCUCGGGUGUCAAGG
# Target: TDP-43 (Homo sapiens, UniProt Q13148 1-414)
# Assay: RNA Bind-n-Seq with designed 260-mer pool; 25 mM Tris-HCl, 150 mM KCl, 3 mM MgCl2, BSA (printed 500 mg/mL), 20 units/mL SUPERase IN; pH not stated; 500 nM RNA pool, 1 h, 4 C; TDP-43 5, 50, 500 nM; high values mean tight binding
# Conditions: protein: recombinant; tags: SBP (GST cleaved off with PreScission; pGEX-GST-SBP)
# How it was run: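 Binding (R) is the ratio of each oligo's mapped-read-normalized abundance in the bound fraction to its abundance in the input. To obtain it, SBP-tagged recombinant TDP-43 (5, 50 or 500 nM) on streptavidin beads was incubated with 500 nM of an in vitro-transcribed 260-nt 3′ UTR oligo pool for 1 h at 4 °C in 25 mM Tris-HCl, 150 mM KCl, 3 mM MgCl2, BSA and SUPERase IN. The RNA retained after washing was released with biotin, then reverse transcribed, amplified by PCR and sequenced.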
# TDP-43, sequence (Q13148 whole entry): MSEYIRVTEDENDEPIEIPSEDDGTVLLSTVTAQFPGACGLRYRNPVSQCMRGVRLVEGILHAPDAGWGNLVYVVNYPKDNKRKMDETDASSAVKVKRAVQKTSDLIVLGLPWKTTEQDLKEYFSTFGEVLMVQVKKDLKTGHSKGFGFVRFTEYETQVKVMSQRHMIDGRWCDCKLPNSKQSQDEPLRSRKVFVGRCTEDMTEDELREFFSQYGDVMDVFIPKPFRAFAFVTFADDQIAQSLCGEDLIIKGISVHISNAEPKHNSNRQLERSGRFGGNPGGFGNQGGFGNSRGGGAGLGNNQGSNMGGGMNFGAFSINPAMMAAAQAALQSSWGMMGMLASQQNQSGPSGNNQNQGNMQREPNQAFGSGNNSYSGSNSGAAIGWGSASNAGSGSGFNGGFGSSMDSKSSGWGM
row,Binder,binding signal
1,B1,1.55 R (bound/input frequency ratio)
2,B2,0.778 R (bound/input frequency ratio)
3,B3,0.564 R (bound/input frequency ratio)
4,B4,0.391 R (bound/input frequency ratio)
5,B5,2.98 R (bound/input frequency ratio)
6,B6,0.758 R (bound/input frequency ratio)
7,B7,1.6 R (bound/input frequency ratio)
8,B8,7.43 R (bound/input frequency ratio)
9,B9,1.6 R (bound/input frequency ratio)
10,B10,3.58 R (bound/input frequency ratio)
11,B11,1.7 R (bound/input frequency ratio)
12,B12,7.16 R (bound/input frequency ratio)
13,B13,2.02 R (bound/input frequency ratio)
